Each sequence was assayed against T1, ETS1 (UniProt P14921) (assay: ETS1 binding intensity (PBM fluorescence), ETS1 alone (arbitrary fluorescence units); higher = stronger binding). Conditions: ETS1 concentration 1 nM; RUNX1 concentration 0 nM.
T1 sequence: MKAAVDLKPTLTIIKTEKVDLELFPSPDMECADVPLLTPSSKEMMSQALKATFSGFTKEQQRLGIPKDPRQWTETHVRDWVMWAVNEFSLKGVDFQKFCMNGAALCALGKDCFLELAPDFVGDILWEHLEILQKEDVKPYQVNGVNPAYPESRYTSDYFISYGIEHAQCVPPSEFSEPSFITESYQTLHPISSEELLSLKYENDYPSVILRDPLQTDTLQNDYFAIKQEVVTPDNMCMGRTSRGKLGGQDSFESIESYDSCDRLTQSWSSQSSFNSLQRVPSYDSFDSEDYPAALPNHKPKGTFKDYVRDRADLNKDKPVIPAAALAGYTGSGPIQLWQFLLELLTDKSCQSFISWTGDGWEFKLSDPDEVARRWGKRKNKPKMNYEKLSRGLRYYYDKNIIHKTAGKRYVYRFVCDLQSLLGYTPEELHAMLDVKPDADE

| Sequence | ETS1 binding intensity |
| --- | --- |
| CTGCCGCGACAGACAGGATGTGGCTTCTGCTCTGTC | 8750 |
| TATATGCACAGGAAGTCCCTTACAACCCACTCTGTT | 3900 |
| TGACATTTCCGGCCCCACCTCGGCCCGCAGCGCCGC | 1180 |
| GCACCGTACCCGGAACTGCTCCCTCCCGCAGGCGCA | 539 |
| GTTTGAAGGGAAGTGGGTGTTGACCTGCGGGCAACT | 483 |
| GTGGTCTCTCCCGGAAAAACCACTTCCACCGAGAAC | 932 |
| GGCTGTGCTTCAGGATGTGGTAATGCTTGGGAGGCG | 990 |
| GTGGTCTCTGCCACTTCCTGTGGTGTAAACAGTCTC | 2680 |
| GTGGCGAAAGTGCGGATGCGAAACCGCTGGCTCGGC | 587 |
| CTCCTCCCCCACTTCCTATTTTTACCGCAGTTGCAC | 752 |
| GCCACTTCCGGTCACTCCCCGCTGCGGCCTCGCGCT | 7030 |
| CAACGGCGTAGCCGGAAGTCAGTGGTTTTCGCCCCA | 12100 |
| GAAGCTACTCTGGTTTCCTGTGGTTTTCTGAGCACT | 597 |
| TCGCTTCCGGTGTCGGTTACAGACTGTGGTTGCCAT | 3090 |
| TGGCGGGAGAACTTCCCCCTGTGCGGTCGCGACGTG | 444 |
| TGCTTCTGAGGAAGTGATCTGTGGTCAAAGAAAGAA | 747 |
| GAGAAAAGAGACTGAGGATGTGGTTTGGGGTGTGGG | 661 |
| CTACGACTTCCGTGATGCCTTGCGGTTGCTGTAGCC | 524 |
| TAAGAGATTTCCTGTAAAGGTAACCACCAGCAAAGA | 522 |
| CCTCTTGCTGCCTCTTCCTGTGGTCTTTTCTCTGTC | 737 |

| Sequence | ETS1 binding intensity |
| --- | --- |
| CTCACAGAAGAGGCAGGAAGTGGTTTGAGTTATCAT | 9460 |
| TTGGTTGTTGCCAGAGGATGTGGGTTGGCGGGGGAG | 1690 |
| TGAGTCACATCCTGCAGGGCTGCGGTATCCTGGCTT | 773 |
| CCCCGCGGAACTCTGGCACAGTCAGCTGACCGCAGA | 424 |
| CACTTCCTCTGTGACTGCAGGTTTCCAACCACAAGC | 601 |
| ACACAGAGAGTGAGAGGAAGTGGTTTAGAGATGAGA | 2440 |
| CATGGTTGTTATTTCCTCACCACAATATGTGACATT | 386 |
| AGGCTTCCGGCCACGCCCCCTTCCCGCGGTTGCTAG | 704 |
| CTTCTACTTCCTGCCCCGCCCCCAGCTGTGGTCACA | 1420 |
| ACCAGAAGCACTGCAGGATGTGGTATCAAGACGCCT | 2250 |
| GACCAATGTAAACAAGGATGTGGGTTCTCCGGCCAC | 784 |
| CACTTCCGGGTCGTCAGCTCAGTTCTGCGGTTTCTG | 1030 |
| ATACAGACACAGGAAGTTGTGGGGAGTGCAAAAGCC | 5090 |
| AGCGGCCGAAGGAAGTGACGTTTGCGGCAGTAAGGC | 997 |
| TCCCTTACCTTCCTGCTGCCACCAAACCACCAAACC | 460 |
| GCAGCTCTGGCAGGATGCGGTTAAATATGTATCCAC | 2010 |
| CGCCGGCTCCCGGATGTTGTGGGGATCAGCGCCCGC | 3270 |
| AACTTAGCTTCCGGGAAGAAGGCGAGCGGTGGGAGG | 780 |
| GCAGGGGCCCATTTCCTGCCACAAGCCCACACAGGA | 1390 |
| CCGCCCTAGAGCAGGAAATAGCGGTCAGCGCCAGCT | 2740 |
